# MARV entry inh: Marburg virus entry inhibition | AID 540276 | Potency, µM (series often up to 37.8 µM), for inactives: at the highest dose activity change, negative = inhibition, usual class: inhibitors | Marburg virus pseudotyped entry inhibition, cell reporter | 1.8% of 300,000 active; calls by dose curve; tested in HEK293 cells; further: potency means the concentration at half of the fitted maximal effect
# Lassa entry inh: Lassa virus entry inhibition; Potency, µM (titrated, usually from 37.9 µM), without a hit: at the highest dose activity change, negative = inhibition, usual class: inhibitors; Lassa virus pseudotype entry inhibition, cell reporter; 1.2% of 300,000 active; calls by dose curve; tested in HEK293 cells; further: potency means the concentration at half of the fitted maximal effect; nearly all actives have a fitted effect of over 50% in size
# Pf growth 48h: inhibits P. falciparum growth in the first generation, 48 h. P. falciparum luciferase growth in erythrocytes, 48 h. Potency, µM (series often up to 28.7 µM), inactives show top-dose activity change, negative = inhibition, most hits filed as inhibitors. 5.9% of 310,000 active; further: potency means the concentration at half of the fitted maximal effect
#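 Firefly luciferase activity from engineered P. falciparum reports growth; inhibitors lower the luminescent signal. Cultures contained 2% hematocrit erythrocytes at 0.1% final parasitemia.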
# HCV inh: HCV inhibition; AID 651820; Huh7.5.1 HCVcc-Cre infection, luciferase reporter, 44 h; Potency, µM (titrated, usually from 41.8 µM), without a hit: at the highest dose activity change, negative = inhibition, actives largely listed as inhibitors; 3.4% of 340,000 active; further: potency means the concentration at half of the fitted maximal effect
#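 Whole-lifecycle infectious HCVcc-Cre system; cells 1,000/well, compound then virus (~0.5 moi) added 4 h after plating, 44 h culture. Luciferase read 15 sec following 15 min substrate incubation, room temp.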
# HCMV antiviral: human cytomegalovirus inhibition. AID 1259415. activity change, negative = inhibition, % at 57.5 µM. HFF cells, HCMV-luciferase reporter, 72 h; stronger effect = lower value. 4.5% of 410,000 active; in the data active means activity change below about -60%; inconclusive means no clear call, values can overlap the other calls; inactive means above about -39%
#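 Cell-based, HFFs, 1000 cells/well, 16 h 37C; cpds in DMSO + HCMV-luc, MOI 1 PFU/cell; 72 h 37C; OneGlo luminescence after 5 min RT; norm. to buffer vs Salinomycin 10uM.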
# Pf growth 96h: P. falciparum growth inhibition at 96 hours | Potency, µM (top dose mostly 28.7 µM), inactives show top-dose activity change, negative = inhibition, actives largely listed as inhibitors | 6.9% of 320,000 active | P. falciparum luciferase reporter growth, 96 h | AID 504834; further: potency means the concentration at half of the fitted maximal effect
#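 Cell-based qHTS: luciferase-tagged P. falciparum in erythrocytes (2% hematocrit, 0.05% parasitemia final) incubated with compounds for 96 hours, 37 C, 5% CO2; luciferase detection reagent then added and luminescence measured.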
# * marks the source's active call; other numbers are inactive results; ? = inconclusive; / = no result given; ! = a repeat was not active; [ ] = remark or other dose. Sampled rows, rich in hits. Any-hit rate of the full collection: about 14%. Unless noted, the call rests on the fitted dose curve; in most records, active means well fitted inhibition curve with a large enough effect; inconclusive means small, poorly fitted or top-dose-only effect, or another doubt; inactive means no such curve, though single readings can be large or run the other way. On the % scale 0 is the no-effect control and ±100 the full control effect.
SMILES,MARV entry inh,Lassa entry inh,Pf growth 48h,HCV inh,HCMV antiviral,Pf growth 96h
Cc1cccc(OCCNc2cc(N3CCOCC3)ccc2[N+](=O)[O-])c1,?,16%,?,10µM*,2,?
CCCOc1ccc(C(=O)Nc2cc(-c3nc4ccccc4[nH]3)ccc2C)cc1,/,-25%[46.1 µM],/,/,3,/
c1ccc(CSc2nnc(-c3ccncc3)o2)cc1,?,16%,95%,-5%,-73*,0%
CCC(=O)N1CCCc2cc(S(=O)(=O)N3CCC(C(=O)NCc4ccc(F)cc4)CC3)ccc21,/,-20%[46.1 µM],/,/,-11,/
O=C(N/N=C/c1c[nH]c2ccccc12)c1[nH]c2ccc(Br)cc2c1-c1ccccc1,?,?,28%,-26%,-86*,-14%
O=C(c1ccccc1)c1sc(N2CCCCCC2)nc1-c1ccccc1,-23%,-15%,?,?,-15,?
COc1ccc(N2CCN(C(=O)CNC(=O)Cn3c(C)cc4ccccc4c3=O)CC2)cc1,25%,-5%,?,-13%,24,/
COc1cc2c3cc1Oc1cc(ccc1O)C[C@@H]1c4c(cc(OC)c(O)c4Oc4ccc(cc4)C[C@H]3N(C)CC2)CCN1C,1.8µM*,?,2.1µM*,7.9µM*!,-10,1.7µM*
COC(=O)C(C)Sc1nc(NCc2ccccc2)nc(N(C)C)n1 (stereo not given),9%[46.1 µM],12%,-19%,3.2µM*,-34,-20%
CCCCN(C(=O)c1ccc(-c2ccc(Cl)cc2)o1)c1c(N)n(CCC)c(=O)[nH]c1=O,/,/,?,-4%,-3,-34%
COc1ccc(CN2COc3ccc4c(-c5ccccc5)cc(=O)oc4c3C2)cc1OC,-28%[46.1 µM],8%[46.1 µM],/,/,-38,/
COC(=O)C[C@H]1c2ccccc2[C@@H]2C(=C[C@@H](C)[C@H]3C(=O)N(O)C(=O)[C@H]32)N1C(=O)OC,8%[14.2 µM],/,/,/,/,/
Cc1cc(C)cc(NC(=O)COc2ccc(C(=S)N3CCOCC3)cc2)c1,?,0%,?,?,-62*,7%
CCC(=O)N1CCN(c2ccc(Cl)cc2NC(=O)Cc2ccc(Cl)cc2)CC1,?,-14%[14.3 µM],/,/,?,13µM*
Cn1c(N)c(C(=O)CSc2nn(-c3ccccc3)c(=S)s2)c(=O)n(C)c1=O,?,?,15%,10µM*,?,6%
COC(=O)C1=C(c2ccc(-c3ccccc3)c(F)c2)C[C@@H]2CC[C@H]1N2C(=O)NC1CC1,/,/,4.7µM*,10µM*,6,2.9µM*
CC(=O)NC1(c2ccccc2)CCN(Cc2nnnn2C(C)(C)C)CC1,19%[46.1 µM],-9%,5%,-12%,-1,12µM*
O=C(NN=C1CCCC1)c1[nH]c2ccc(Cl)cc2c1-c1ccccc1,?,?,?,1%,-92*,13µM*
Cc1nc(-c2ccncc2)nc(NCCNc2ncccc2C(F)(F)F)c1Cl,/,/,10µM*,?,5,?
CCOc1ccccc1NC(=S)NC1CC2CCC1C2 (stereo not given),/,/,?,-17%,/,5.2µM*
O=C(O)c1ccc(N=Cc2c(O)[nH]c(=O)[nH]c2=O)cc1,15%,-1%,17%,4%,-76*,25%
CCC(=O)N1CCN(c2ccc(NC(=O)c3ccc([N+](=O)[O-])o3)cc2Cl)CC1,?,?,?,?,-96*,14%
O=C(Nc1ccc(F)cc1F)c1cncc(Br)c1,?,16%[46.1 µM],24%,13%,?,34%
O=C(NCCc1cn2cccnc2n1)C1CCC(=O)N(Cc2ccccc2F)C1 (stereo not given),/,/,/,/,11,/
c1ccc(-c2csc3ncnc(NCc4ccccn4)c23)cc1,/,/,?,10µM*,-89*,?
SMILES,MARV entry inh,Lassa entry inh,Pf growth 48h,HCV inh,HCMV antiviral,Pf growth 96h
COc1cccc(NC(=O)CSc2nc(=O)n(Cc3ccncc3)c3c2CCCC3)c1,1%,-3%,-14%,-3%,-85*,-26%
COc1ccc(S(=O)(=O)Cc2ccc(C(=O)N3CCN(c4cc(C)ccc4C)CC3)o2)cc1,5%[46.1 µM],-9%[46.1 µM],7%,-7%,-37,4.7µM*
COc1ccccc1N1CCN(Cc2cnc3ccc(Cl)cn23)CC1,/,/,0%,?,?,?
C/C(=N/NC(=O)CN(c1ccccc1)S(=O)(=O)c1ccccc1)c1ccccc1O,/,/,?,?,-98*,?
CCNC(=O)C1(C)CCN(C(=O)c2ccc(C)c(F)c2)C1 (stereo not given),/,/,/,/,15,/
O=C(OCc1cc(=O)n2nc(C3CC3)sc2n1)c1ccc(NC(=O)c2ccccc2F)cc1,/,-2%[46.1 µM],/,/,-19,/
COC(=O)C1=C(c2c(C)noc2C)C[C@@H]2CC[C@H]1N2C(=O)N1CCC(O)(c2ccc(Cl)cc2)CC1,/,/,6.6µM*,-17%,-12,?
COC(=O)Cn1c(SCCOc2ccccc2OC)nc2ccccc21,-25%[46.1 µM],14%[46.1 µM],/,/,10,/
OCC[C@@H]1C[C@H](O)[C@@H](O)[C@@]2(OCCc3cc(C(F)(F)F)ccc32)O1,/,/,/,/,-2,/
CCN1C=CC2=C(C#N)C(N)C(C#N)(C#N)C(c3ccccc3C(F)(F)F)C2C1 (stereo not given),-15%,?,2.9µM*,-13%,-19,?
COc1ccc(-n2ncc3c(SCC(=O)N4CCN(c5ccccc5OC)CC4)ncnc32)cc1,?,?,?,13µM*,-14,-4%
CCc1cccc(N2C(=O)CSC23C(=O)Nc2ccccc23)c1 (stereo not given),/,15%[46.1 µM],/,/,11,/
O=C(c1ccccc1Cl)N(Cc1ccco1)c1ccccn1,-1%[46.1 µM],1%[46.1 µM],/,/,1,/
COc1cc(OC)c(NC(=O)Nc2nnc(N(C)C3CCCCC3)s2)cc1Cl,4%[46.1 µM],-3%[46.1 µM],/,/,-10,/
O=C(/C=C\c1ccco1)Nc1nc(-c2ccccc2)cs1,?,?,58%,19%,-10,-15%
Cc1noc(C)c1S(=O)(=O)Nc1ccc(C(=O)Nc2ccc(Br)cc2)cc1,10%[46.1 µM],?,/,/,-9,/
COc1ccccc1NC(=O)N1CCN(c2ncccn2)CC1,8%,-1%,0%,1%,?,/
O=C(c1ccco1)N1CCN(C(=O)C2CCN(S(=O)(=O)c3cnc[nH]3)CC2)CC1,-9%,-14%,3%,32µM*,49,20%
CCOc1ccc(NC(=O)c2sc(-n3nc(C)c(Cc4ccc(Cl)cc4)c3C)nc2C)cc1,2%[46.1 µM],8%[46.1 µM],/,/,-29,/
C/C(=N\Nc1cccc2cccnc12)c1ccc(N)cc1,?,2%[46.1 µM],144%,-12%,34,41%
Cc1cccc(CCNC(=O)CCc2c(C)nc3c4c(C)cc(C)nc4nn3c2C)c1,-13%[46.1 µM],0%[46.1 µM],/,/,-12,/
COc1cc(CNCCc2ccc(S(N)(=O)=O)cc2)ccc1OCc1ccc(Cl)cc1,?,?,8.3µM*,4.5µM*,-93*,6.6µM*
